CSC inhib: cancer stem cell viability inhibitors, primary screen, luminescence. AID 2717, 2010. inhibition, % at 7.5 µM. hit rate 1.1% among 300,000. cancer stem cell-like cells viability; in the data active = inhibition above about 75%; inconclusive = no clear call, values can overlap the other calls; tested in HMLE shEcad cells
PfHsp90 yeast 2: growth inhibition of PfHsp90-expressing yeast, primary screen, antimalarial PfHsp90 inhibitor project, S. cerevisiae, BacTiter-Glo luminescence, single point, set 2 | BacTiter-Glo ATP, 48 h; yeast lacking PDR1 and PDR3 efflux regulators | inhibition, % at 9.4 µM | hit rate 0.32% among 310,000 | AID 504621, 2011;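 active = every replicate shows inhibition above about 80%, whatever the replicate mean, limit read from the data; inconclusive = mean inhibition reaches the set limit but some replicate falls short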;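 also: 0% = DMSO neutral controls and 100% = 20 µM radicicol positive controls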
Shn3 3UTR inh: reduction of Shn3 3'UTR firefly luciferase signal, primary screen, Schnurri-3 inhibitor project, cell-based, Clone20 osteoblasts, set 2. Clone20 osteoblast Shn3 3'UTR firefly luciferase, 24 h. inhibition, % at 12.5 µM. hit rate 0.52% among 360,000;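 active = mean inhibition of at least 75% with every replicate also reaching 75%; inconclusive = mean inhibition at least 75% but some replicate below; inactive = mean inhibition below 75%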;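 also: 0% = median of neutral control wells and 100% = pilot-screen positive control compound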
Beta cell apopt: inhibitors of cytokine-induced beta cell apoptosis, primary screen, luminescence; INS-1E cytokine-induced death, ATP luminescence, 48 h; percent of positive-control rescue, neutral wells zero; protection from apoptosis, % (no concentration beside the values); hit rate 0.8% among 300,000; AID 435005, 2010;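 active = Every replicate reaches about 75%, or at least half do and their mean reaches it too, limit read from the data; inconclusive = At least half of replicates reach the limit but their mean does not; inactive = Under half of replicates reach the limit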;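 also: 0% = cytokine-treated negative control wells and 100% = positive control rescue; higher means more ATP so stronger rescue from cytokine killing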
Calb FLC: C. albicans growth inhibition with fluconazole, primary screen, CaCi-2 strain, Alamar Blue fluorescence. C. albicans CaCi-2 (fluconazole-resistant clinical isolate) + fluconazole, 48 h. growth inhibition, % (no concentration beside the values). hit rate 0.57% among 300,000;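 active = growth inhibition above about 58% in most replicates, limit read from the data, passing the limit was not always enough; inconclusive = exactly half the replicates above a set limit; inactive = most replicates below a set limit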;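 also: all wells also contain fluconazole at 8 µg/ml as a sub-toxic cotreatment; 0% = median of DMSO wells and 100% = median of geldanamycin control wells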
Active calls of the source: *; ? = inconclusive; . = no result given; ! = repeats disagree. This is a sample that favours compounds with a hit; in the whole collection about 2.2% have one here.

SMILES	CSC inhib	PfHsp90 yeast 2	Shn3 3UTR inh	Beta cell apopt	Calb FLC
Cc1sc2ncnc(N3CCN(CCOc4ccc(Cl)cc4)CC3)c2c1C	83*	-10	85*	103*	?
Cc1ccc(S(=O)(=O)N2CCN(c3ccccc3)CC2)c(C)c1	3	-1	-3	6	6
C=CCn1c(C)cc(C(=O)CSc2nc(N)cc(N)n2)c1C	-10	6	-6	1	108*
COc1ccc(NC(=O)Nc2nc3c(s2)CCCC3)cc1	26	23	-35	7	80*
CCOC(=O)c1c(O)c2cc(Cl)ccc2n(CC)c1=O	-2	.	-17	-10	28
O=S(=O)(/C=C/c1ccccc1)NC1CCCCCC1	.	99*	-12	-6	-25
COc1ccccc1N(CC(=O)N/N=C/c1c(O)ccc2ccccc12)S(C)(=O)=O	25	-46	73	87*	-3
CC(=O)c1ccccc1OCC(O)CN1CCN(CCN2C(=O)c3cccc4cccc(c34)C2=O)CC1 (configuration not stated)	5	9	54	15	?
CN=C1c2cc3cc(OC)ccc3n2CCN1Cc1ccccc1	.	.	90*	.	2
COc1cc2cnc(-c3ccccc3)c(C(=O)c3ccc(F)cc3)c2cc1OC	-12	85*	19	0	.
Fc1ccc(-c2csc(N3CCSCC3)n2)cc1	-12	-18	-35	-2	2
COc1ccc(N(C)C(=O)c2ccc3c(c2)nnn3C)cc1	-12	.	-1	1	10
CCc1ccccc1NC(=S)N1CCCCCC1	0	4	-16	0	117*
O=C(CCNC(=O)c1ccco1)Nc1ccc(OC(F)(F)F)cc1	-6	-4	8	0	-10
CC(C)c1ccc(CN2C(=O)NC3(CCCCCC3)C2=O)cc1	3	-40	-14	-7	-4
COc1ccc(NC(=O)Cc2coc3cc(C)ccc23)cn1	-3	2	-10	0	-1
CCC(=Cc1ccccc1O)c1ccncc1	.	-7	24	.	.
O=[N+]([O-])c1ccc(O)c(/C=N/NC(=S)Nc2ccc(Cl)cc2Cl)c1	76*	12	15	121*	101*
O=C(c1nnsc1S(=O)(=O)c1ccc(Cl)cc1)N1CCOCC1	.	20	95*	.	5
COc1ccc(S(=O)(=O)NC(=O)C2(C)CCN2C(=O)Cc2ccc(C(C)(C)C)cc2)cc1 (configuration not stated)	.	.	15	.	.
Cc1ccc(C(C)C)c(OCC(O)CN2CCc3ccccc3C2)c1 (configuration not stated)	12	-10	61	98*	21
CN1CCN(C(=O)c2cc(COc3c(F)cccc3F)on2)CC1c1ccccc1 (configuration not stated)	-6	110*	-17	-3	17
C#CCOCCOCCOCCNc1nc(N2CCN(C(=O)CCCCCCCCCCNC(=O)[C@@H](CCSC)n3cc(CCO)nn3)CC2)nc(N2CCN(C(=O)CCCCCCCCCCNC(=O)[C@H]([C@@H](C)CC)n3cc(CCCCN=C(N)N)nn3)CC2)n1	-18	12	46	37	.
CC(=O)Nc1ccc(S(=O)(=O)NCC(=O)OCC(=O)NCCc2ccccc2)cc1	.	.	46	.	.
COc1ccccc1OCC(=O)NNc1c2ccccc2nc2ccccc12	1	-6	44	8	13
SMILES	CSC inhib	PfHsp90 yeast 2	Shn3 3UTR inh	Beta cell apopt	Calb FLC
Cc1csc2ncnc(N3CCN(S(=O)(=O)c4cccc(C(F)(F)F)c4)CC3)c12	3	-28	?	95*	-6
O=C(NCc1ccco1)c1cc2cc(Br)ccc2o1	-5	14	-55	0	-8
Cc1[nH]n(-c2ccc([N+](=O)[O-])cc2)c(=O)c1C=NCCN1CCN(C(=O)c2ccc(F)cc2)CC1	45	-18	-3	.	-21
CCn1cc(C(=O)OCC(=O)Nc2cccc(Cl)c2Cl)c(=O)c2ccc(C)nc21	.	-28	4	-1	106*
O=C(Cn1cnc2ccccc2c1=O)c1ccc(OC(F)F)cc1	5	18	-39	3	0
O=C(N/N=C\c1cn(-c2ccccc2)nc1-c1ccccc1)c1ccc(Br)o1	35	.	-16	110*	-1
COCCCN(C(=O)Cc1ccc(S(=O)(=O)N2CCOCC2)s1)c1c(N)n(Cc2ccccc2)c(=O)[nH]c1=O	.	.	5	.	.
C=C(C)COc1ccc(-c2[nH]ncc2-c2ccc(OC)c(OC)c2)c(O)c1	92*	-3	53	24	-7
O=C(/C=C/c1ccc2c(c1)OCO2)Nc1nc2ccccc2s1	67	-2	-29	58	1
CC(C)(C)c1ccc(NC(=O)COC(=O)c2ccc([N+](=O)[O-])s2)cc1	-4	109*	11	-3	.
COC(=O)c1cn(C(=O)c2cc(Cl)ccc2Cl)c2ccccc12	9	1	-6	0	-3
CN1/C(=C\C(=O)COc2ccc3c(c2)OCO3)C(C)(C)c2ccccc21	112*	-3	72	61	-5
O=C(c1ccccc1)c1c[nH]c(C(=O)NNc2ccccc2)c1	97*	7	11	12	99*
CC(Oc1cccc2cccnc12)C(=O)N/N=C/c1ccc2c(c1)OCO2 (configuration not stated)	-9	-16	-3	0	-3
CSCC[C@H](NC(=O)OC(C)(C)C)C(=O)N1CCC(C(=O)N[C@@H](C)C(=O)NC(C)c2ccccc2)CC1 (some centres not stated)	-8	20	-1	-3	5
Cc1ccc(S(=O)(=O)N(C(=O)c2ccco2)c2cc3sc(=O)oc3c3ccccc23)cc1	46	-11	-10	53	14
Cc1ccc(NC(=O)c2cc(-c3ccc4c(c3)OCO4)on2)cc1C	12	4	-11	2	-6
CCN(CC)CCCNC(=S)N1CCN(c2nc(-c3ccccc3)cs2)CC1	79*	-30	16	.	-7
O=C(Cc1coc2cc(O)ccc12)NNC(=O)c1ccc(Br)s1	2	-7	-6	0	.
OC(CNC1CCCCC1)COCCOc1ccc(Br)cc1 (configuration not stated)	58	-2	-6	106*	3
Cn1c(/C=C/c2ccc([N+](=O)[O-])o2)nc2ccccc2c1=O	110*	98*	96*	106*	4
COc1ccc(C(C#N)=C2C=CC(=NO)C=C2)cc1	28	115*	-14	1	2

Compound activity: PubChem, Broad Institute
